ATXN2 expr inh = ATXN2 expression inhibition; HEK-293 ATXN2-luciferase reporter, luminescence, 24 h; Potency, µM (titrated, usually from 57 µM), inactives show top-dose activity change, negative = inhibition, most hits filed as inhibitors; actives 0.72% (n = 360,000); further: potency means the concentration at half of the fitted maximal effect; on the % scale 0 is the no-effect control and ±100 the full control effect; nearly all actives have a fitted effect of over 55% in size
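ATXN2-luciferase reporter cells (luciferase flanked by upstream and downstream ATXN2 gene portions) were treated 24 h at 37 °C with compounds at up to 57 uM. SteadyGlo luminescence gave expression; GF-AFC fluorescence gave viability.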
D3 ag = activates the human D3 dopamine receptor. max activation, %. AID 652048. P35462. D3R DiscoveRx beta-arrestin cells, luminescence, 90 min. actives 0.58% (n = 410,000); in the data active means max activation above about 30%; further: 0% is about no effect
Target sequence (P35462 whole entry, looked up): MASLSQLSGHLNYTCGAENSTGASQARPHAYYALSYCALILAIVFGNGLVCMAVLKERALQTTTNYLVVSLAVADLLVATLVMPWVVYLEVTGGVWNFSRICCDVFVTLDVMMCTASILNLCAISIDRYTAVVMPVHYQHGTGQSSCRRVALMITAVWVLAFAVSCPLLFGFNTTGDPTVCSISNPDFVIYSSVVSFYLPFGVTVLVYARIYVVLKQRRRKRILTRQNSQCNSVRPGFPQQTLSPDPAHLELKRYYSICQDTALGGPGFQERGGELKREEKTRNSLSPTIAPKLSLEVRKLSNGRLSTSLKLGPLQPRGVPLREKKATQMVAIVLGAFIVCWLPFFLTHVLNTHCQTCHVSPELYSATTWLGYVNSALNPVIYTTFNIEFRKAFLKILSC
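Agonist-mode cell screen: cells plated at 1500/well and incubated overnight at 37 °C, then exposed to library compounds for 90 min at 37 °C. Detection reagent was added for 30–60 min at room temperature, and luminescence was read.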
DRD3 antagonist = blocks the human D3 dopamine receptor; actives 2.5% (n = 360,000); P35462; D3R cells, DiscoveRx beta-arrestin luminescence, antagonist mode; stronger effect = lower value; max response, negative = inhibition, %; in the data active means max response below about -50%; inconclusive means no clear call, values can overlap the other calls; further: on the % scale 0 is the no-effect control and ±100 the full control effect
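Cells expressing the human receptor were seeded at 1500 cells/well, incubated overnight at 37 degrees C in 5% CO2, then exposed to library compounds with dopamine controls for 90 minutes at 37 degrees C before luminescent detection.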
ATXN viability = reduces viability in counter-screen for ATXN expression inhibitors. AID 651635. actives 0.49% (n = 400,000). Potency, µM (highest dose often 56.7 µM), actives largely listed as cytotoxic. S2 cells (HEK-293 line with an ATXN2-luciferase reporter) viability, CellTiter-Fluor protease fluorescence, 24 h; further: potency means the concentration at half of the fitted maximal effect; nearly all actives have a fitted effect of over 40% in size
TGFb inhibitor = blocks TGF-b signaling | HepG2 CAGA-GFP TGF-b/SMAD3 reporter, GFP fluorescence, 18 h; TGF-beta stimulated, 500 pg/mL final | Potency, µM (titrated, usually from 46.1 µM), inactives show at the highest dose activity, negative = inhibition, hits mostly inhibitors | actives 1.2% (n = 410,000); further: potency means the concentration at half of the fitted maximal effect; on the % scale 0 is the no-effect control and ±100 the full control effect; nearly all actives have a fitted effect of over 65% in size
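Read-out: total well GFP (ex488/em500-530) summed from mean per-cell fluorescence. Cells: HEPG2 CAGA-GFP, 1% FBS DMEM, 18 h at 37 degrees C with 500 pg/mL final TGF-beta. Unstimulated wells served as the full-inhibition control; stimulated DMSO wells = 0%.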
HepG2 tox-1 = kills HepG2 cells in TGF-b inhibitor counter-screen; Potency, µM (top dose mostly 46.1 µM), without a hit: top-dose activity change, negative = cytotoxicity, actives largely listed as cytotoxic; HepG2 CAGA-GFP viability, ATP luminescence, 18 h; actives 0.76% (n = 410,000); further: potency means the concentration at half of the fitted maximal effect
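CellTiter-Glo luminescence gave cytotoxicity after 18 hours at 37 degrees C. The cells were HepG2 CAGA-GFP in 1% FBS DMEM, stimulated with 500 pg/mL TGF-beta after compound addition. %Activity was normalised to no-cell wells (complete cell-killing) and DMSO (no toxicity), and curves were fitted and classified.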
TGFb CAGA inh = TGF-b pathway inhibition, cherry-pick retest; shares compounds with TGFb inhibitor; HepG2 CAGA-GFP TGF-b reporter, GFP fluorescence, 18 h; cells stimulated with TGF-beta, 500 pg/mL; Potency, µM (doses to about 46.1 µM), without a hit: at the highest dose activity, negative = inhibition, usual class: inhibitors; actives 63% (n = 1,600); AID 720534; further: potency means the concentration at half of the fitted maximal effect; on the % scale 0 is the no-effect control and ±100 the full control effect; nearly all actives have a fitted effect of over 65% in size
HepG2 tox-2 = counter-screen for TGF-b inhibitors: cytotoxicity in HepG2 cells. HepG2 CAGA-GFP viability, ATP luminescence, 18 h; cells stimulated with TGF-beta, 500 pg/mL. Potency, µM (top dose mostly 46.1 µM), inactives show at the top dose activity, negative = cytotoxicity, hits mostly inhibitors. AID 720535. shares compounds with TGFb inhibitor. actives 27% (n = 1,600); further: potency means the concentration at half of the fitted maximal effect; on the % scale 0 is the no-effect control and ±100 the full control effect; nearly all actives have a fitted effect of over 70% in size
CCL64 TGFb inh = TGF-b inhibition, CCL64 orthogonal assay; CCL64 CAGA-GFP reporter, TGF-b stimulated, GFP fluorescence, 18 h; actives 41% (n = 1,600); Potency, µM (doses to about 46.1 µM), for the others: at the top dose activity, negative = inhibition, hits mostly inhibitors; shares compounds with TGFb inhibitor; AID 720536; further: potency means the concentration at half of the fitted maximal effect; nearly all actives have a fitted effect of over 65% in size
TGFb COP inh = TGF-b inhibition validated with COP promoter. HepG2 COP-GFP TGF-b reporter, GFP fluorescence, 18 h; cells stimulated by added recombinant TGF-beta. shares compounds with TGFb inhibitor. actives 3% (n = 1,600). Potency, µM (series often up to 46.1 µM), for the others: top-dose activity, negative = inhibition, actives largely listed as inhibitors. AID 720537; further: potency means the concentration at half of the fitted maximal effect; nearly all actives have a fitted effect of over 70% in size
An asterisk follows results filed as active; i = inactive; ? = inconclusive; . = not tested or not shown; [ ] = remark or other dose. An excerpt weighted towards active compounds, which were near 4.8% of everything screened. Unless noted, the call rests on the fitted dose curve; in most records, active means well fitted curve in the direction sought with a large enough effect; inconclusive means small, poorly fitted or top-dose-only effect, or another doubt; inactive means no such curve, though single readings can be large; an effect the other way counts as inactive or inconclusive.

SMILES | ATXN2 expr inh | D3 ag | DRD3 antagonist | ATXN viability | TGFb inhibitor | HepG2 tox-1 | TGFb CAGA inh | HepG2 tox-2 | CCL64 TGFb inh | TGFb COP inh
COc1ccc(C)c2sc(N(CCCN(C)C)C(=O)c3ccc(S(=O)(=O)N4CCc5ccccc5C4)cc3)nc12 | 28µM* | -5 | 4 | . | 5µM* | 7.1µM* | 4.6µM* | 5.2µM* | 5.2µM* | ?
CC1=C(C(=O)Nc2cccnc2)C(c2ccc(F)cc2)n2nc(SCc3ccccc3)nc2N1 (configuration not stated) | 0% | 6 | . | i | 6% | 0% | . | . | . | .
COC(=O)c1ccc(Sc2nnnn2-c2ccccc2)c([N+](=O)[O-])c1 | -9% | -15 | -21 | i | -7% | -15% | . | . | . | .
C/C(=N\NC(=O)c1ccccc1OCCOc1ccccc1)c1ccccc1F | -13% | 7 | 8 | ? | 20µM* | -19% | ? | ? | ? | 57%
COc1ccc2cc(-c3ccccc3F)ncc2c1 | 67% | -29 | -8 | i | ? | -31% | -9% | -21% | 0% | 9%
Cc1cccc(NCc2ccc(O)c3ncccc23)c1 | -21% | 9 | -14 | i | ? | -26% | . | . | . | .
CCOC(=O)c1ccc(-n2[nH]c(-c3ccccc3)cc2=O)cc1 | ? | 22 | -23 | i | ? | 10µM* | 16µM* | ? | ? | 45%
COC(=O)C1=CO[C@@H](O[C@@H]2O[C@H](CO)[C@@H](O)[C@H](O)[C@H]2O)C2C(CO)=CCC12 (some centres not stated) | 10% | 16 | -16 | i | -2% | -5% | . | . | . | .
Fc1cccc(CCN2C(=S)NC[C@@H]2CC2CCCCC2)c1 | 0% | -19 | 0 | ? | 14µM* | -34% | 16µM* | -16% | ? | -23%
NC(=O)CC(NC(=O)c1ccccc1)c1ccc(N2CCC(Cc3ccccc3)CC2)c([N+](=O)[O-])c1 (configuration not stated) | ? | 29 | -2 | ? | 6.3µM* | -35% | 23µM* | ? | ? | 67%
CC(C)(C)C(=O)NC(=S)NNC(=O)c1ccncc1 | 0% | 12 | -24 | i | -6% | -7% | . | . | . | .
CC(C)C[C@H]1CNC(=S)N1C[C@H]1CCCN1C[C@H](Cc1ccc(O)cc1)N1C[C@H](Cc2ccc(O)cc2)N(CCc2ccccc2)C1=S | ? | -13 | ? | . | 10µM* | -40% | ? | 15µM* | 4.6µM* | 78%
O=C(NCc1ccc(Cl)cc1)C1CCN(S(=O)(=O)c2ccc3c(c2)CCCN3C(=O)C2CCC2)CC1 | -13% | 0 | . | ? | 0% | -21% | . | . | . | .
O=C(N=Nc1c(O)[nH]c2ccc(Br)cc12)c1ccccc1-n1cccc1 | ? | -21 | -27 | . | ? | -22% | 7.3µM* | ? | 18µM* | 45%
Cc1cccc(C)c1NC(=O)Nc1nc(C(N)c2ccccc2Cl)cs1 (configuration not stated) | -2% | -4 | 44 | ? | -5% | -7% | . | . | . | .
CN(C)CCNC(=O)c1cccc2[nH]c(-c3ccncc3)nc12 | ? | 6 | 13 | ? | 10µM* | -41% | 16µM* | 21µM* | 13µM* | 21%
COc1cccc(CNC(=O)c2cc3c(C)nc4ccccc4c3o2)c1 | -31% | 4 | 3 | ? | ? | -19% | . | . | . | .
CCCOc1ccccc1N/C(=N/c1nc(C)cc(C)n1)NC(=O)COc1ccc(OC)cc1 | -34% | 4 | -8 | i | 10µM* | -7% | 13µM* | -27% | ? | 24%
CCSc1nnc(NC(=O)Nc2cccc(C)c2)s1 | -7% | 1 | 13 | i | 7.9µM* | -25% | ? | ? | ? | 21%
O=C(NC(c1ccccc1)c1ccc2ccccc2n1)C1CCN(CCOc2ccc(Cl)cc2)CC1 (configuration not stated) | 28µM* | 12 | 1 | 28µM* | 7.1µM* | 11µM* | 6.5µM* | 5.2µM* | 3.7µM* | ?
O=C(Nc1cccc(Cl)c1)Nc1nnc(-c2ccncc2)s1 | ? | 17 | 20 | . | 7.9µM* | -45% | 10µM* | ? | 6.5µM* | 64%
Cc1ccc(Cc2c(C3CCCCC3)nc3ccc(Cl)cn23)cc1 | 0% | 2 | 21 | ? | ? | -24% | . | . | . | .
CCCS(=O)(=O)N1CC(=O)N(c2ccccc2F)C(C)(C(=O)NC2CCCCCC2)C1 (configuration not stated) | . | -1 | . | . | -16% | -6% | . | . | . | .
Cc1ccc(CS(=O)(=O)c2ncc(Cl)c(C(=O)Nc3nc4ccc(C)cc4s3)n2)cc1 | ? | -13 | . | . | -28% | -51% | . | . | . | .
